# Test results: the supplement of paper PMC11417369
# ± gives the standard deviation of the averaged measurements. Whole data set: some 25,000 sequences, median “ln(normalized median fluorescence intensity)” near 10, cut for the highest 2% near 12. Only a selection was taken, and the highest values are over-represented in it overall.
# System: PfAP2-G AP2 domain (GST-tagged)
# Experiment: gcPBM binding intensity (ln(normalized median fluorescence intensity)); higher = stronger DNA binding
# Outline: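 Using an Agilent 4 × 180k array, primer-extended double-stranded 36-bp intergenic genomic probes and negative controls were exposed for 1 h to GST-fused P. falciparum DNA-binding domains expressed in E. coli. Binding was carried out in 1× PBS with 1% milk, 0.2 mg/ml BSA, 0.5% salmon testes DNA and 0.03% Triton X-100, and protein was detected with Alexa488 anti-GST antibody and a 488 nm scan. Binding intensity is the highest Masliner-normalised natural-log median intensity across replicate spots of either probe orientation.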
row,Sequence,gcPBM binding intensity (ln)
1,TTTGAGATGTGGTGTACACAAAATTAGGTACACATC [CACACA_site5773],12 ± 0.85
2,ATATGTATATTTTTGATGTGCTTTTATTTGGTTATT [CACACA_negctrl_site626],10.01 ± 0.035
3,TAAAATATACAAATTTGTACATATATATGTATGTAT [XGTACX_site1127],10.9 ± 0.38
4,AACAATTTTTAAAGGTGTACAATATGTATATAAGAA [XGTACX_site254],11.6 ± 0.93
5,AGTATACTCGGACACACACACACATATATATATATA [CACACA_site5031],11.1 ± 0.51
6,TTATTTATATTTTTTTGTACACATATTGTATACATA [XGTACX_site1178],11.5 ± 0.86
7,AACATATACACGAACACACACACATATAAATAAATA [CACACA_site6380],10.3 ± 0.37
8,CTTTTTTTTTAAAAATGTACACATTTTTGAAAATAC [XGTACX_site3127],11.4 ± 0.84
9,TAAGAAATAAATAGTACACACATAGACACCCACCCA [CACACA_site8429],11.7 ± 0.8
10,TTTATTAATTTATAGTGTACATATTAATAATATATT [XGTACX_site7949],11.3 ± 0.68
11,TATGCTATTATATATGTACACACCAATTTATTTATA [CACACA_site3918],11.3 ± 0.74
12,TATAAATAAATGCGTACACACTAATAAAAAAAAAAA [CACACA_site4630],11.6 ± 1.1
13,TTTTTTTTTTTTTTTTTTTGTCTTATATATTACGGA [CACACA_negctrl_site322],9.64 ± 0.67
14,TATTTTTTTAATAACTGTACTTTTTTGTCAAATGGA [XGTACX_site4179],11.7 ± 1.2
15,AAAAAATAATTGAAGTGTACGTACAATGATTTTACT [XGTACX_site7663],11.8 ± 1.1
16,TAATTATTATTAATAGTACACACTATGGCATTTCAA [CACACA_site2488],11.1 ± 0.84
17,TTAATTTTATTTTTTTGTACACATAAATATTATAAA [XGTACX_site4680],11.4 ± 0.91
18,AAATATATATATTTACGTACATATATACAAATAGAG [XGTACX_site6067],11.4 ± 0.81
19,AGGCGTGAAATATACGTACACACATTATTTATATTT [CACACA_site2558],11.6 ± 1
20,TTTTTTTTTTTTGTGCGTACATACCATTTTAATAAT [XGTACX_site2760],11.6 ± 0.92
21,TATATATAATATAGTGCATGTAAAAAATAAACCATG [TGCATGCA_site932],10.2 ± 0.16
22,GGTCTTATTTTTAGTAGTACAAATATAATATACATA [XGTACX_site6483],11.4 ± 0.83

row,Sequence,gcPBM binding intensity (ln)
1,TAAAAAAAAAGAAGCTGTACTAAAAAATTTATATTA [XGTACX_site7408],11.1 ± 0.81
2,AGACATTAATGAAGGTGTACATATATTTGACAGAAT [XGTACX_site655],11.6 ± 1
3,TTCTAAAAAGGGTGTACACAAACGAATGGAAAATAA [CACACA_site5483],11.6 ± 0.94
4,TTTTTGTTTGAACACTGTACGTATAAATATAAAAGT [XGTACX_site6476],11.7 ± 0.84
5,ATAATATAACACAAATGTACAAAAAATAAATAAATA [XGTACX_site385],10.7 ± 0.4
6,ATTTATTTTGTTGTTGTTTTTATTTGATTGTTTTAT [CACACA_negctrl_site1275],9.785 ± 0.007
7,AAAACAAATGAGTACACACACATAAAAATTGAAAAT [CACACA_site199],11.5 ± 0.9
8,TTGAAAATGAAAAAATGTACTTAAAAAAAAGGAACA [XGTACX_site8664],11.2 ± 0.71
9,GTAATTATATACATACGTACATACACATATGTATAT [XGTACX_site4149],11.3 ± 0.65
10,ATTTTTTAAAATATTTGTACATATATAATGCATATA [XGTACX_site7026],11 ± 0.64
11,AGTTTGATTTTTTCTTATAATATATTATTATATATT [CACACA_negctrl_site376],9.975 ± 0.021
12,GCTTCTTAATATCATACACACATAGATATATTTATA [CACACA_site5676],9.925 ± 0.078
13,AGTAAATATATTATATGTACGTATCATAAAATATAT [XGTACX_site1567],11.6 ± 0.86
14,GATCATTTAAAATAAGTAATATTTTTTTTACTTTTG [TGCATGCA_negctrl_site602],9.62 ± 0.26
15,CACCCACCCACATACACACACATACACATATATATA [CACACA_site1722],10.2 ± 0.25
16,TATATAAACCCACCTACACACACAACGTAAATGCAT [CACACA_site8702],10.2 ± 0.14
17,TATGGAACACACCTTAATATGTGATAAAATATGATA [GTGCAC_negctrl_site718],10 ± 0.2
18,TTTGTTAATATAAAAACACACAAAAATAACATAAAA [CACACA_site2619],10.2 ± 0.22
19,TGTATATACATAAAGTGTACGTATATTTATATATAT [XGTACX_site4320],11.6 ± 0.98
20,TATAAAAAATTATGTTGTACGTAATATAAAATTTGT [XGTACX_site7122],11.4 ± 0.86
21,TATTATATATAATATTGTACATTAAAATATTAAAGA [XGTACX_site3698],10.9 ± 0.67
22,ATGGAAATATATACATGTACATAAATATATATATAT [XGTACX_site8391],11.2 ± 0.61

row,Sequence,gcPBM binding intensity (ln)
1,ATACATATAATATATGCATGTACCAATCAAATATAT [TGCATGCA_site192],10.5 ± 0.29
2,AAATTAAATAAATTTACACACTAAAAATTACAGATA [CACACA_site4722],9.88 ± 0.028
3,ATATTTATAATTTTTTGTACACATTTTTTAAAGATA [XGTACX_site1784],11.4 ± 0.9
4,TAAGGTTAAATAATATGTACATATTATTATATATAT [XGTACX_site6953],11.3 ± 0.72
5,TATAAGAATAAAAAGGGTACATAAAATAATAATATA [XGTACX_site2355],11.3 ± 0.73
6,TTTTTTTTATTAGTGTGTACGCATTTATTTATACAT [XGTACX_site1599],11.7 ± 0.88
7,TAAATTATATTATGCACACTTAAAAATATATTTAAC [CACACA_site3512],10.07 ± 0.085
8,GTGTTTTTATTATTTTGTACACATATATTTAATATT [XGTACX_site2109],11.5 ± 0.87
9,ATAGGCAAAAAGTGTACACATTCATTTATATAAATA [CACACA_site4480],11.7 ± 0.79
10,TAAATTAAGAATTTTACACACATTAAATAAAAAAAA [CACACA_site3638],9.805 ± 0.078
11,AATTTTTCATCAAGTTGTACAATTATTTGTTTGTTT [XGTACX_site3113],11.3 ± 0.73
12,TATTCCAAAAATGTGTGTACATAAATACAATATTAT [XGTACX_site2653],11.4 ± 0.89
13,GTATATATTTAAACACGTACACAAAACCCAAAAAAT [XGTACX_site8110],11.8 ± 0.96
14,GGCAAATTTATTATACCCACATACATACATACATAC [XGTACX_negctrl_site186],10.8 ± 0.62
15,TATATAAAAATATGTTGTACGCATTTATAAATATAT [XGTACX_site3758],11.6 ± 0.98
16,TTTAAATATATTCAATCACACACATTCGTTTTTTTT [CACACA_site7962],9.77 ± 0.24
17,AAGGATATAAAAAAACGTACGTACGATAATATAATT [XGTACX_site1292],11.6 ± 0.91
18,TGGTCTTTTAAACAAAAATATAAATTTTTAAATATG [CACACA_negctrl_site392],9.94 ± 0.23
19,AAAGAATAATTAAATACACACATATTACAGTAAAAA [CACACA_site2450],10.03 ± 0.092
20,ATATATATTTTATATTGTACTTATTATTTTTAGGGC [XGTACX_site723],11.4 ± 0.81
21,AATTAAAATAGTAATACACACTTCATAGGAAATGAT [CACACA_site5045],9.83 ± 0.014
22,TAGCGCATAAAAAAAAAAAAATATATACTAATAAAT [GTGCAC_negctrl_site276],9.57 ± 0.071

row,Sequence,gcPBM binding intensity (ln)
1,TATTTTTTAAAAAAATGTCATAAAATTTCTTTTTTC [XGTACX_negctrl_site271],9.9
2,TCCTTAAAATATGGTTGTACGTACATCCTAGGTGTT [XGTACX_site7068],11.7 ± 0.97
3,ATTTTTTTTTTTATTTTCTTTGAGATTATCTTAATT [CACACA_negctrl_site1209],9.78 ± 0.14
4,AAAAATTTATTTTGTTTTTTAAGATTTTTTTTTTTT [CACACA_negctrl_site1210],9.46 ± 0.028
5,AGATATTTTTCTTAAGTACACACTAATTAGAAACTA [CACACA_site7897],11.3 ± 0.93
6,GACAAATTATTGTGTACACAATATTATTATATATAC [CACACA_site6020],11.6 ± 0.89
7,GAAAAAAGAAAAAAAAGTACACACATGTATATTAAT [XGTACX_site5265],11.5 ± 0.91
8,TAAAGAAAAAAATGTTGTACTTTATGAAACATATTT [XGTACX_site412],11.2 ± 0.79
9,AATTTTTTTTTATTGTGTACTTATTTTTTTATATTT [XGTACX_site917],11.7 ± 0.88
10,AATGTGTACGCACGCACACACAAAAAAATATATATA [CACACA_site2913],11.6 ± 1.2
11,TTAACCACTAAAAGTACACACATATATACATATATA [CACACA_site3912],11.4 ± 0.92
12,GATACACCAAATAACTGTACGCACGTGTAATATTAA [XGTACX_site3441],11.6 ± 0.83
13,TCATATAAATACACGTGTACATATATATATTACAGT [XGTACX_site1954],11.5 ± 0.81
14,TGAATAAATAAGATACGTACACACATATACAAAATA [XGTACX_site7758],11.5 ± 0.83
15,GAAAAAGACAAAAGGTGTACAATATGAAATATATAT [XGTACX_site373],11.5 ± 0.86
16,AATATATATTCATGTGTACACACAAAAAAAAATAAA [CACACA_site8690],11.6 ± 0.84
17,TTGCCCATTTCATTAACACACAAATGTTTATATTCT [CACACA_site4569],10.17 ± 0.071
18,AATATATATTTGTGTACACATTATATATATATATAT [CACACA_site6103],11.9 ± 1.1
19,TCTTTTGCCCAAAAAGGTACACACCACAATTTAAAT [XGTACX_site1482],11.4 ± 0.88
20,ATATATAAAATATATTGTACATTAACATATATATTT [XGTACX_site2055],10.7 ± 0.43
21,TATTTATAAAAATATACACACATACAAATATGCATA [CACACA_site4555],9.815 ± 0.007
22,ATATATATATACATACGTACACACAAATATTAAAAT [XGTACX_site4007],11.6 ± 1.2
